Source: ChEMBL document CHEMBL3988442, “University of Dundee, Small-Polar-MMV Screening Library” (2021)
In all, about 69,000 compounds went through this assay and about 1,000 (1.4%) showed an effect of 50% or more. Many of the other results were omitted from the sample, so strong results are more common in it than they were.

Test system: Leishmania donovani
Test: Leishmania intramacrophage assay
Assay type: functional, organism-based
Parameters: scale not given: in the data most compounds retested in dose-response had high values

In the case of `CC(=O)N1CC[C@H]2OCC[C@@]2(C(=O)NCCc2ccccn2)C1.O=C(O)C(F)(F)F`, the “Percent Effect” value (30.3 µM, […]) is reported as -0.5887%.
With `CNc1snc(C)c1C(=O)N1CCCC(n2cccn2)C1` (stereo unspecified) the “Percent Effect” value (30 µM) was 20.79%.
`N#Cc1ccccc1N1CCCN(C(=O)CCc2ccco2)CC1` was tested, and the “Percent Effect” value (30.3 µM, […]) was 17.14%.
`CN(C(=O)C1(C#N)CCCCC1)c1nccs1` was tested, and the “Percent Effect” value (30.3 µM, […]) was 12.59%.
For `Cn1nc(Cn2ccnc2)c2c1CN(Cc1ccoc1)C2.O=C(O)C(F)(F)F.O=C(O)C(F)(F)F`, the “Percent Effect” value (30.3 µM, […]) was 2.195%.
`Cc1ccoc1C(=O)N1Cc2c(Cn3ccnc3)nn(C)c2C1.O=C(O)C(F)(F)F` was tested, and the “Percent Effect” value (30.3 µM, […]) was 12.09%.
`Cn1nc(Cn2ccnc2)c2c1CN(C(=O)c1ccoc1)C2.O=C(O)C(F)(F)F` was tested, and the “Percent Effect” value (30.3 µM, […]) was 54.37%.
`COCc1nc2n(n1)CCCC2Nc1nc(C)ns1` (stereo unspecified) was tested, and the “Percent Effect” value (30.3 µM, […]) was -12.79%.
For `O=C(CC1CCC2(CC1)CCN(Cc1nccs1)CC2)N1CC=CC1`, the “Percent Effect” value (30.3 µM, […]) was -13.52%.
`CC(C)(C)c1nc(CNc2ccccc2SCCC(N)=O)cs1` was tested, and the “Percent Effect” value (30.3 µM, […]) was -34.53%.
`NC(=O)C(NC(=O)CCc1ccc(Cl)s1)c1ccccc1` (stereo unspecified) was tested, and the “Percent Effect” value (30.3 µM, […]) was 20.24%.
For `Cc1ccc(CNc2ccccc2SCCC(N)=O)s1`, the “Percent Effect” value (30.3 µM, […]) was 58.74%.
With `NC(=O)CCSc1ccccc1NCc1ccc(Cl)s1` the “Percent Effect” value (30.3 µM, […]) was 57.16%.
For `CC(C)(C)c1ncc(CNc2ccccc2SCCC(N)=O)s1`, the “Percent Effect” value (30.3 µM, […]) was -11.51%.
`NC(=O)C(NCc1ccc(Cl)s1)c1ccccc1` (stereo unspecified) was tested, and the “Percent Effect” value (30.3 µM, […]) was 22.99%.
`Cc1nn(C)c(C)c1CN(C)C(=O)c1cccc(CCC(C)(C)O)c1` was tested, and the “Percent Effect” value (30.3 µM, […]) was 45.36%.
For `O=C(O)C(F)(F)F.O=C(c1ccc[nH]1)N1CCCn2c(CNC3CCC3)nnc2C1`, the “Percent Effect” value (30.3 µM, […]) was 19.78%.
For `Cc1ccccc1-c1cncc(C2CCN(C3CCOCC3)CC2)n1`, the “Percent Effect” value (30.3 µM, […]) was -12.97%.
With `NCC1CCN(c2nc(C3CCCC3)nc3c2CCNCC3)C1` (stereo unspecified) the “Percent Effect” value (30.3 µM, […]) was -3.279%.
For `C1CCC(c2nc3c(c(N4CCN5CCCC5C4)n2)CCNCC3)C1` (stereo unspecified), the “Percent Effect” value (30.3 µM, […]) was 52.04%.
For `C1CCC(c2nc3c(c(N4CC(N5CCOCC5)C4)n2)CCNCC3)C1`, the “Percent Effect” value (30.3 µM, […]) was 33.91%.
In the case of `CCc1cn[nH]c1C1CCN(c2cc(C)c3cccc(OC)c3n2)CC1`, the “Percent Effect” value (30.3 µM, […]) is reported as 13.27%.
For `Cn1cnc(-c2nc(C(=O)NCCN3CCOCC3)c3ccccn23)c1`, the “Percent Effect” value (30.3 µM, […]) was 40.37%.
In the case of `Cn1cnc(-c2nc(C(=O)NCCN3CCCC3)c3ccccn23)c1`, the “Percent Effect” value (30.3 µM, […]) is reported as 50.91%.
For `COCCNC(=O)c1nc(-c2cn(C)cn2)n2ccccc12`, the “Percent Effect” value (30.3 µM, […]) was 36.99%.
For `COCCN1CCN(Cc2nccs2)[C@H]2CS(=O)(=O)C[C@H]21`, the “Percent Effect” value (30.3 µM, […]) was -6.4%.
In the case of `O=C(NCCC(=O)N1CCCC1)c1nn(-c2ccccc2F)cc1O`, the “Percent Effect” value (30 µM, 30.03 µM) is reported as -0.1897%.
In the case of `Cc1ncsc1CCC(=O)N1CCn2cccc2C1c1cccnc1` (stereo unspecified), the “Percent Effect” value (30.3 µM, […]) is reported as 18.51%.
`CN(Cc1cnc(C(C)(C)C)nc1)Cc1nc2ccc(F)cc2[nH]1` was tested, and the “Percent Effect” value (30.3 µM, […]) was 52.7%.
In the case of `Cc1ccc(CN(C)Cc2nc3ccc(F)cc3[nH]2)cn1`, the “Percent Effect” value (30.3 µM, […]) is reported as 12.06%.
For `CNS(=O)(=O)c1ccc(CN(C)Cc2nc3ccc(F)cc3[nH]2)cc1`, the “Percent Effect” value (30.3 µM, […]) was -17.23%.
`Cc1c(C(=O)NCC2CCS(=O)(=O)C2)cnn1-c1ccccc1` (stereo unspecified) was tested, and the “Percent Effect” value (30.3 µM, […]) was -5.688%.
With `CN(C)C(=O)c1cccnc1-c1ccc2c(c1)OCO2` the “Percent Effect” value (30.3 µM, […]) was 11.7%.
In the case of `C[C@@H]1CN(Cc2cc3ccccc3n2C)CC[C@@]1(O)C1CC1`, the “Percent Effect” value (30.3 µM, […]) is reported as 34.38%.
With `Cc1ccc2c(c1)cc(CN1CC[C@](C)(O)[C@H](C)C1)n2C` the “Percent Effect” value (30.3 µM, […]) was 50.4%.
In the case of `C[C@@H]1CN(Cc2cc3ccccc3n2C)CC[C@]1(C)O`, the “Percent Effect” value (30.3 µM, […]) is reported as 19.22%.
For `CC(C(=O)N1CCN(CCOc2ccccc2)CC1)n1cncn1` (stereo unspecified), the “Percent Effect” value (30.3 µM, […]) was 10.7%.
In the case of `CCOCC1CN(S(=O)(=O)C2CC2)Cc2cnn(C)c21` (stereo unspecified), the “Percent Effect” value (30.3 µM, […]) is reported as -42.59%.
`CN(CC(=O)N1CCCC1)C(=O)c1ccccc1Nc1ccccc1` was tested, and the “Percent Effect” value (30.3 µM, […]) was -2.979%.
With `CCc1cnc(N)nc1N[C@@H](C)c1ncccc1C` the “Percent Effect” value (30.3 µM, […]) was 22.19%.
With `CCc1cnc(N)nc1NC(C)c1cnn(C)c1` (stereo unspecified) the “Percent Effect” value (30.3 µM, […]) was 1.659%.
With `CCc1cnc(N)nc1NC(C)c1ccc(C)c(C)c1` (stereo unspecified) the “Percent Effect” value (30.3 µM, […]) was 88.85%.
`CC(C)OC[C@H]1CCC[C@]12CN(S(=O)(=O)c1cn(C)cn1)CCO2` was tested, and the “Percent Effect” value (30.3 µM, […]) was 9.701%.
With `NC(c1ccc(F)cc1)c1cccs1` (stereo unspecified) the “Percent Effect” value (30.3 µM, […]) was 6.777%.
`CN(C)CCO[C@@H]1CC[C@H]2[C@H]1OCCN2C(=O)c1ccccc1F` was tested, and the “Percent Effect” value (30.3 µM, […]) was 24.56%.
`CC(C)c1nccc(CN2CCC(O)(CN3CCCCC3)C2)n1` (stereo unspecified) was tested, and the “Percent Effect” value (30.3 µM, […]) was 18.94%.
With `CC(C)(C)c1nccc(C2(c3ccccc3Cl)CCNCC2)n1` the “Percent Effect” value (30.3 µM, […]) was 98.02%.
In the case of `CCC1C(=O)NCCN1c1ccnc(C(C)(C)C)n1` (stereo unspecified), the “Percent Effect” value (30.3 µM, […]) is reported as -23.65%.
`Clc1ccccc1C1(c2ccnc(-c3ccncc3)n2)CCNCC1` was tested, and the “Percent Effect” value (30 µM, 30.03 µM) was 69.77%.
With `CC(C)c1nccc(CN2CCCC(O)(CN3CCCC3)C2)n1` (stereo unspecified) the “Percent Effect” value (30.3 µM, […]) was -4.495%.
With `O=c1[nH]cccc1-c1nccc(C2(c3ccccc3Cl)CCNCC2)n1` the “Percent Effect” value (30.3 µM, […]) was 3.768%.
With `Clc1ccccc1C1(c2ccnc(-c3ncccn3)n2)CCNCC1` the “Percent Effect” value (30 µM, 30.03 µM) was 15.9%.
For `CC(C)c1nccc(C2(c3ccccc3Cl)CCNCC2)n1`, the “Percent Effect” value (30.3 µM, […]) was 86.79%.
With `CC(C)CSCCN1CCN(S(C)(=O)=O)CC1` the “Percent Effect” value (30.3 µM, […]) was -11.46%.
`O=C(c1ccccc1)N1C[C@@H]2CC[C@H](C1)N(C(=O)CN1CCOCC1)C2` was tested, and the “Percent Effect” value (30.3 µM, […]) was 12.92%.
For `CCNc1c(C#N)c(=O)n(C)c(=O)n1C`, the “Percent Effect” value (30.3 µM, […]) was 22.41%.
In the case of `OC1CCN(c2ccnc(NCCN3CCc4ccccc4C3)n2)C1` (stereo unspecified), the “Percent Effect” value (30.3 µM, […]) is reported as 47%.
With `OC1CCN(c2ccnc(NCCc3ccccc3Cl)n2)CC1` the “Percent Effect” value (30.3 µM, […]) was -1.281%.
`OC1CCN(c2ccnc(NCCc3ccccc3Cl)n2)C1` (stereo unspecified) was tested, and the “Percent Effect” value (30.3 µM, […]) was 64.18%.
For `Cn1cc(C(=O)Nc2cccc(CCN3CCCC3)c2)ccc1=O`, the “Percent Effect” value (30.3 µM, […]) was 25.83%.
In the case of `Cc1cc(=O)c(C(=O)Nc2cccc(CCN3CCCC3)c2)c[nH]1`, the “Percent Effect” value (30.3 µM, […]) is reported as 12.01%.
In the case of `Cc1ccc(F)c(C(=O)Nc2cccc(CCN3CCCC3)c2)c1`, the “Percent Effect” value (30.3 µM, […]) is reported as 51.62%.
With `CN(C(=O)c1cccc2[nH]ncc12)C1CCN(c2ccccn2)CC1` the “Percent Effect” value (30 µM, 30.03 µM) was -37.63%.
`COc1c(C)cc(CNCc2ccnc(N3CCOCC3)c2)cc1C.Cl` was tested, and the “Percent Effect” value (30 µM) was 54.99%.
In the case of `COc1cc(CNCc2ccnc(N3CCOCC3)c2)cc(OC)c1`, the “Percent Effect” value (30 µM) is reported as 28.31%.
In the case of `COc1cc(CNCc2ccnc(N3CCOCC3)c2)cc(Cl)c1OC`, the “Percent Effect” value (30 µM, 30.03 µM) is reported as 26.59%.
